# Assay outcomes deposited in PubChem by several laboratories.
# Hits are enriched below; roughly 5.4% of the tested compounds scored in any of these assays.
# Exocytosis inh = lytic granule exocytosis inhibition; TALL-104 LAMP-1 surface exposure, flow cytometry; cells stimulated with thapsigargin and PMA; AID 651702; inhibition, % at 10 µM; actives 0.66% (n = 360,000);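 active means inhibition above about 55%, limit read from the data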
# ALR inh = inhibitors of human sulfhydryl oxidase ALR. actives 3.8% (n = 290,000). inhibition, % (no concentration beside the values). purified ALR, DTT oxidation, H2O2 HRP-luminol luminescence;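 active means mean replicate inhibition above about 79%, with every replicate also reaching it, limit read from the data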
# Target sequence (P55789 whole entry, looked up): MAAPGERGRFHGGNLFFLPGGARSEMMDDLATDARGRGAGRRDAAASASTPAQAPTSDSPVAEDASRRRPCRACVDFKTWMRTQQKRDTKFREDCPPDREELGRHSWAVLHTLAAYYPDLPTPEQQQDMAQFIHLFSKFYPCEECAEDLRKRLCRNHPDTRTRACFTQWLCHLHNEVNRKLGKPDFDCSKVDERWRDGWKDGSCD
# SMARCA2 act = activators of SMARCA2 function. MG213 cells, MMTV-luciferase reporter, dexamethasone, overnight. activation, % at 9.1 µM. actives 1% (n = 370,000). AID 652017; in the data active means activation above about 7.8%;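 further: 0% = vehicle wells and 100% = reference activator wells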
# MIN6 prolif = induces beta-cell replication in MIN6 cells; proliferation, % at 10 µM; MIN6 cells proliferation, ATPlite luminescence, 48 h; cells starved in 0.2% serum; 100% = growth in 10% serum; actives 0.29% (n = 330,000);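 active means compounds whose signal lies at least 3.5 SD above the mean of all wells on their plate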;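 further: 0% = DMSO-treated cells in low-serum medium and 100% = 10% serum control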
# M18AAP inhibitor = blocks P. falciparum M18 aspartyl aminopeptidase. actives 1.2% (n = 290,000). recombinant PfM18AAP, H-Glu-NHMec fluorogenic cleavage. inhibition, % at 7.35 µM. AID 1822;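 active means inhibition above the campaign mean inhibition over all tested compounds plus 3 SD, cut at about 28% in these data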;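 further: 0% = plate median of test compound wells and 100% = 2 mM ZnCl2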
# GASC-1 inh = inhibitors of human GASC-1 (JMJD2C) demethylase | AID 2099 | GST-JMJD2C(1-420) H3K9me3 demethylation, DELFIA europium | inhibition, % at 2.35 µM | Q9H3R0 | actives 0.069% (n = 330,000);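 active means more than half of a compound's replicate wells show inhibition beyond 50%, single wells judged on their own value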;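 further: signal counts dimethyl H3K9 product captured on neutravidin plate; 0% = median of DMSO wells and 100% = 0.3 times that DMSO median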
# Target sequence (Q9H3R0 1-420 limits assumed): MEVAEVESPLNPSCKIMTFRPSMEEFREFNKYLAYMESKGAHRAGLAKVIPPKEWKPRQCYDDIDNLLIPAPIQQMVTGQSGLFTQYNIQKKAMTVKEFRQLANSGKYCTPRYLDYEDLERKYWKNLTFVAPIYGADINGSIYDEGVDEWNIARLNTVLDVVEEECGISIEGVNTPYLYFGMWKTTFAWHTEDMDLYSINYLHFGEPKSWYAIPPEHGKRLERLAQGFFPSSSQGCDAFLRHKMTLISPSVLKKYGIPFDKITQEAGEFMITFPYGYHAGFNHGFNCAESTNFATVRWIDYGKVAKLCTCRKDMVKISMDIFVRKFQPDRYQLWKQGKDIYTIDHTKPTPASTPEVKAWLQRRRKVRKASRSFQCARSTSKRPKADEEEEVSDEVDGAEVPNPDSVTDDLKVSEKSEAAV
# Active calls of the source: *; . = no result given.
SMILES,Exocytosis inh,ALR inh,SMARCA2 act,MIN6 prolif,M18AAP inhibitor,GASC-1 inh
COc1ccc(CNC(=S)Nc2ccc(-c3ccccc3)cc2)cc1,2.7,95.3*,-2.1,-6.5,-2.0,-11.5
CCOC(=O)N1CCN(C(=O)c2ccc3c(c2)N(Cc2ccc(F)cc2)CCS3)CC1,6.0,97.6*,-0.8,-5.2,7.6,30.9
CCOc1ccccc1N1C(=O)CC(Sc2n[nH]c(-c3ccccc3)n2)C1=O (configuration not stated),19.1,98.5*,4.6,-5.8,-54.5,3.2
CCN1/C(=C2/SC(=S)NC2=O)Sc2ccccc21,-0.7,91.2*,-1.4,-1.8,23.3,-3.1
Cc1ccccc1Nc1nc(CSc2nnc(-c3ccoc3C)n2C)cs1,2.2,97.0*,0.0,-3.2,13.1,-0.6
COCc1cc(CN2CCN(CCc3ccccc3)C(CCO)C2)ccc1OC (configuration not stated),36.4,-0.9,-1.0,1.1,-5.8,1.1
CN(CCO)C1CN(Cc2cn(Cc3ccccc3F)nn2)S(=O)(=O)C1 (configuration not stated),.,.,0.3,.,.,.
O=C(Nc1ccccc1)C1Cc2c(-c3ccco3)ccnc2O1 (configuration not stated),0.6,.,-3.5,.,.,.
Cc1ccc(NC2CCCN(C(=O)c3c(C)noc3C)C2)cc1C (configuration not stated),-1.1,95.4*,-2.5,1.5,-2.1,3.4
O=C(CNc1ccc(Br)cc1)c1ccccc1,2.9,-1.5,1.5,-2.5,-1.6,-19.0
O=C1C2C(C(=O)N1/N=C/c1ccc(N3CCCCC3)o1)C1C=CC2C12CC2 (configuration not stated),67.8*,9.2,-0.8,-0.5,13.0,-1.1
Cc1nnc(N2CCN(Cc3ccccc3)CC2)[nH]c1=O,-0.5,99.3*,1.9,0.3,-10.0,-3.7
Oc1c(C=Nc2ccccc2)sc2ccccc12,-0.1,18.4,2.8,0.1,7.8,-26.4
COc1cc2c(c(OC)c1OC)C1(CCCCC1)CC2NS(=O)(=O)C(C)C (configuration not stated),.,.,-1.7,.,.,.
CC(=O)Nc1ccc(Nc2ccccc2)cc1,1.3,98.8*,-1.8,-4.1,-0.2,6.8
Cc1ccc(C)c(N)c1,0.7,-9.0,-1.4,-4.1,.,-11.4
O=C1Nc2ccccc2/C1=C/c1ccccc1Cl,11.3,.,3.2,-4.7,12.7,8.5
COC(=O)C1=C(C)N(Cc2ccc(Br)cc2)C(=S)NC1c1ccccc1 (configuration not stated),.,.,-6.7,.,.,.
Fc1ccc(-c2nc3cnccn3c2NC2CCCC2)cc1,-1.4,99.3*,-0.4,-1.2,-9.1,5.1
COc1ccc2[nH]c3c(c2c1)CCN[C@]31C(=O)N(c2ccccc2)c2ccccc21,.,.,-0.5,.,.,.
O=C(O)CNC(=O)C(c1ccccc1)c1ccccc1,0.2,-3.7,-2.5,2.4,-11.7,23.9
CC(C)CCN1CCN(C2CCN(c3ccccc3)CC2)CC1CCO (configuration not stated),-0.1,98.5*,0.7,-1.0,3.2,-12.3
COc1ccc(-c2csc(Nc3ccc(S(=O)(=O)Nc4cc(OC)nc(OC)n4)cc3)n2)cc1,2.6,20.7,0.8,0.0,-0.1,23.0
CN1CC(=O)N(CC(=O)Nc2ccc(N(C)C)cc2)c2ccccc2C1=O,-2.8,98.9*,-3.6,-0.7,8.9,-97.9
COc1ccc(C2CC(c3ccccc3)=NN2c2ccccc2)c(C(=O)O)c1OC (configuration not stated),-2.4,98.6*,-3.8,-1.9,8.7,4.4
SMILES,Exocytosis inh,ALR inh,SMARCA2 act,MIN6 prolif,M18AAP inhibitor,GASC-1 inh
N=c1c2c(-c3ccccc3)c(-c3ccccc3)n(Cc3ccco3)c2ncn1Cc1ccccc1,19.5,-8.1,1.6,-3.9,-2.6,-14.6
Cn1c2ccccc2c2n[nH]c(=S)nc21,3.8,71.5,-0.6,-1.6,-1.9,0.3
CCNC(=O)OCCN1C(=O)CCC12CCC(c1ccc(Cl)cc1)CC2 (configuration not stated),.,.,-2.8,.,.,.
N#C/C(=C\c1ccc(N2CCOCC2)o1)C(=O)Nc1ccc(O)cc1,2.3,99.0*,2.1,-0.8,4.8,0.3
CC(C)(C)c1nnc(N/N=C/c2cc(Br)ccc2O)n(N)c1=O,6.1,-8.7,-1.6,.,43.7*,9.6
COC(=O)C1CN(Cc2cn(Cc3ccc(Cl)cc3)nn2)CCS(=O)(=O)N1Cc1ccc(OC)cc1 (configuration not stated),.,.,-2.3,.,.,.
Cn1c(=O)[nH]c(=O)c2c1nc(N1CCCC1)n2CC(O)COc1ccccc1 (configuration not stated),-3.7,94.6*,0.8,-1.8,-5.4,6.5
COC(=O)[C@]12C[C@H](CC(=O)NCc3ccc(C)o3)C(=O)N(Cc3ccc(Cl)cc3Cl)C1=C[C@H](COCc1ccccc1)O[C@@H]2C,.,.,-3.4,.,.,.
CCN1C(c2ccccc2)=C(c2ccccc2)S/C1=C/C=C1\SC(=S)N(C)C1=O,58.9*,.,-0.3,.,-12.0,.
COc1cc(OC)c2ccc(=O)oc2c1C(CC(=O)N1CCCC1)c1ccc(N(C)C)cc1 (configuration not stated),-1.6,99.1*,0.4,-1.1,.,-3.7
CN1/C(=C\C=N\NC(=O)c2ccccc2Br)C(C)(C)c2ccccc21,1.7,.,-2.1,-2.7,31.1*,-4.1
CC(=O)N[C@@H]1C[C@@H]2O[C@@H](CO)CC[C@@H]2O[C@@H]1CCc1ccc(C#CC2(O)CCCC2)cc1,.,.,2.1,.,.,.
Cc1cccc(C2Nc3ccccc3C(=O)N2CCc2ccccc2)n1 (configuration not stated),-1.9,4.7,0.0,-2.6,-5.7,0.7
CC(=O)Nc1ccccc1NC(=O)C/C(C)=N/NC(=O)c1ccncc1,3.2,15.6,0.4,-2.5,14.2,-0.8
CC1=NN(c2cccc(C(=O)O)c2)C(=O)/C1=C\C=C\c1ccco1,-2.2,83.1*,-1.4,-1.2,20.8,-6.3
